In PubChem BioAssay (NCI):
The panel holds about 83,000 compounds, 20% with a hit somewhere; the sample as a whole holds those more often.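 The endpoint reported here, percent growth, reads 100 for growth as untreated, 0 for no net growth and -100 for all cells dead.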 Calls of active or inactive are those of the source. Rule for the calls: active = growth percent below 10; inactive = the rest.

Tests used:
Experiment in all cases: NCI-60 one-dose screen, 48 h (100 = growth as untreated, 0 = no growth, -100 = all killed)
Conditions in all cases: 10 µM unless noted
DU-145 prostate = system: DU-145 prostate
K-562 leukemia = system: K-562 leukemia
MALME-3M melanoma = system: MALME-3M melanoma
MDA-MB-231 breast = system: MDA-MB-231 breast
RXF 393 renal = system: RXF 393 renal
SF-268 CNS = system: SF-268 CNS
SF-295 CNS = system: SF-295 CNS
SF-539 CNS = system: SF-539 CNS
UACC-257 melanoma = system: UACC-257 melanoma
M14 melanoma = system: M14 melanoma
HCT-15 colon = system: HCT-15 colon
HT29 colon = system: HT29 colon
SNB-75 CNS = system: SNB-75 CNS
SNB-19 CNS = system: SNB-19 CNS
U251 CNS = system: U251 CNS
SK-MEL-5 melanoma = system: SK-MEL-5 melanoma
UACC-62 melanoma = system: UACC-62 melanoma
LOX IMVI melanoma = system: LOX IMVI melanoma
SK-MEL-28 melanoma = system: SK-MEL-28 melanoma
PC-3 prostate = system: PC-3 prostate

Measured: growth

CC(C)=CCC[C@](C)(O)C1CC[C@]2(C)[C@@H]1CC[C@@H]1[C@@]3(C)CC/C(=N\OCCC#N)C(C)(C)[C@@H]3CC[C@]12C (some centres not stated)
inactive: DU-145 prostate 83.9% | K-562 leukemia 67.6% | MALME-3M melanoma 71.8% | MDA-MB-231 breast 94.1% | RXF 393 renal 109% | SF-268 CNS 87.4% | SF-295 CNS 97.9% | SF-539 CNS 91.9% | UACC-257 melanoma 86.1% | M14 melanoma 88.5% | HCT-15 colon 83.4% | HT29 colon 65.1% | SNB-75 CNS 77.8% | SNB-19 CNS 92.4% | U251 CNS 90.3% | SK-MEL-5 melanoma 85.8% | UACC-62 melanoma 68.9% | LOX IMVI melanoma 89.2% | SK-MEL-28 melanoma 94.1%

Cc1cc(N2CCOCC2)nc(N(CCCNc2ccnc3cc(Cl)ccc23)Cc2ccc3c(c2)OCO3)n1
active: K-562 leukemia -43.7% | MALME-3M melanoma -20.5% | MDA-MB-231 breast -37.1% | RXF 393 renal -75.6% | SF-295 CNS -69% | SF-539 CNS -75.4% | UACC-257 melanoma -31.5% | M14 melanoma -61.1% | HCT-15 colon -31.6% | HT29 colon -61% | SNB-75 CNS -43.3% | U251 CNS -47.6% | SK-MEL-5 melanoma -37.2% | UACC-62 melanoma -18.4% | LOX IMVI melanoma -90.8% | SK-MEL-28 melanoma -42.6%
inactive: DU-145 prostate 20.3% | SF-268 CNS 15% | SNB-19 CNS 40.6%

COc1ccc(S(=O)(=O)Oc2ccc(-c3sc4cc(OS(=O)(=O)c5ccc(OC)cc5)ccc4c3C(=O)c3ccc(OCCN4CCCCC4)cc3)cc2)cc1
inactive: DU-145 prostate 107% | K-562 leukemia 103% | MALME-3M melanoma 92.3% | MDA-MB-231 breast 108% | RXF 393 renal 110% | SF-268 CNS 102% | SF-295 CNS 93.2% | SF-539 CNS 95.2% | UACC-257 melanoma 93% | M14 melanoma 105% | HCT-15 colon 101% | HT29 colon 92% | SNB-75 CNS 70.9% | SNB-19 CNS 103% | U251 CNS 99.7% | SK-MEL-5 melanoma 101% | UACC-62 melanoma 101% | LOX IMVI melanoma 101% | SK-MEL-28 melanoma 103%

COc1cc(C(=O)/C=C/c2c(-c3cccs3)nc3sc(C)cn23)cc(OC)c1OC
inactive: MDA-MB-231 breast 43.3% | SF-268 CNS 20% | HCT-15 colon 10.4% | SNB-19 CNS 15.5% | SK-MEL-28 melanoma 21.7%
active: DU-145 prostate -18.1% | K-562 leukemia 7.44% | MALME-3M melanoma -10.6% | RXF 393 renal -35.3% | SF-295 CNS 3.07% | SF-539 CNS -2.02% | UACC-257 melanoma 0.649% | M14 melanoma 1.71% | HT29 colon 3.69% | SNB-75 CNS -15.6% | U251 CNS 5.96% | SK-MEL-5 melanoma -56.5% | UACC-62 melanoma -38.7% | LOX IMVI melanoma 9.35%

COc1cc(C2CC(c3cccc(Nc4ccncc4)c3)=Nc3c(N)ncnc3N2)cc(OC)c1OC (configuration not stated)
inactive: DU-145 prostate 88.3% | K-562 leukemia 29.3% | MALME-3M melanoma 83.7% | MDA-MB-231 breast 91% | RXF 393 renal 94.2% | SF-268 CNS 79% | SF-295 CNS 95.5% | SF-539 CNS 94.8% | UACC-257 melanoma 88.2% | M14 melanoma 90.7% | HCT-15 colon 88.3% | HT29 colon 98.1% | SNB-75 CNS 83.8% | SNB-19 CNS 93.8% | U251 CNS 77.7% | SK-MEL-5 melanoma 93.7% | UACC-62 melanoma 87.3% | LOX IMVI melanoma 91.3% | SK-MEL-28 melanoma 102%

CCOC(=O)c1c(N)sc2cc(O)ccc12
inactive: DU-145 prostate 89.2% | K-562 leukemia 89.9% | MALME-3M melanoma 118% | MDA-MB-231 breast 106% | RXF 393 renal 115% | SF-268 CNS 105% | SF-295 CNS 96.3% | SF-539 CNS 106% | UACC-257 melanoma 115% | M14 melanoma 108% | HCT-15 colon 97.1% | HT29 colon 104% | SNB-75 CNS 86.7% | SNB-19 CNS 106% | U251 CNS 98.9% | PC-3 prostate 103% | UACC-62 melanoma 92.3% | LOX IMVI melanoma 96.5% | SK-MEL-28 melanoma 92.7%

COc1ccccc1NC(=O)n1c(=O)cc(C)c2ccc(O)cc21
inactive: DU-145 prostate 113% | K-562 leukemia 117% | MALME-3M melanoma 106% | MDA-MB-231 breast 106% | RXF 393 renal 94.8% | SF-268 CNS 106% | SF-295 CNS 101% | SF-539 CNS 106% | UACC-257 melanoma 111% | M14 melanoma 113% | HCT-15 colon 104% | HT29 colon 106% | SNB-75 CNS 101% | SNB-19 CNS 106% | U251 CNS 106% | SK-MEL-5 melanoma 98.3% | UACC-62 melanoma 100% | LOX IMVI melanoma 105% | SK-MEL-28 melanoma 113%

CN1CCN(c2ccc(Nc3ncc4[nH]c(=O)n(Cc5ccccc5N)c4n3)cc2)CC1
inactive: DU-145 prostate 103% | K-562 leukemia 69.8% | MALME-3M melanoma 83.9% | MDA-MB-231 breast 83.8% | RXF 393 renal 83.8% | SF-268 CNS 72.8% | SF-295 CNS 98.2% | SF-539 CNS 80.9% | UACC-257 melanoma 112% | M14 melanoma 95.9% | HCT-15 colon 106% | HT29 colon 80.2% | SNB-75 CNS 39.9% | SNB-19 CNS 107% | U251 CNS 100% | PC-3 prostate 83.1% | UACC-62 melanoma 97.6% | LOX IMVI melanoma 88.7% | SK-MEL-28 melanoma 111%

CC(C)(C)n1cc(-c2ccnc(NCCNS(=O)(=O)c3ccc(C(F)(F)F)cc3)c2)c(-c2ccccc2)n1
inactive: DU-145 prostate 99.2% | K-562 leukemia 44.3% | MALME-3M melanoma 109% | MDA-MB-231 breast 92.1% | RXF 393 renal 87.8% | SF-268 CNS 95.3% | SF-295 CNS 83.7% | SF-539 CNS 82.2% | UACC-257 melanoma 104% | M14 melanoma 88.8% | HCT-15 colon 75.6% | HT29 colon 53.7% | SNB-75 CNS 80.9% | SNB-19 CNS 101% | U251 CNS 75.4% | SK-MEL-5 melanoma 80.7% | UACC-62 melanoma 80.9% | LOX IMVI melanoma 93.1%

CC1=C([Se]CC(OC(=O)[C@@H](CO)NC(=O)OC(C)(C)C)C(=O)NCCCCCC(=O)OCc2ccccc2)C(=O)c2ccccc2C1=O (some centres not stated)
active: DU-145 prostate -54.6% | K-562 leukemia -4.48% | MALME-3M melanoma -68.1% | MDA-MB-231 breast -54.4% | RXF 393 renal -99.4% | SF-268 CNS -2.71% | SF-295 CNS -38.4% | SF-539 CNS -92.6% | UACC-257 melanoma -94% | M14 melanoma -95% | HCT-15 colon -45.8% | HT29 colon -67.5% | SNB-75 CNS -99.6% | SNB-19 CNS -87% | U251 CNS -85.8% | SK-MEL-5 melanoma -89.9% | UACC-62 melanoma -76% | LOX IMVI melanoma -76.6% | SK-MEL-28 melanoma -89.1%

CN1C(=O)N(C)C2C1NN=c1s/c(=C\c3ccc(F)cc3)c(=O)n12 (configuration not stated)
active: UACC-257 melanoma 1.68% | HT29 colon 2.74% | SNB-75 CNS -7.45%
inactive: DU-145 prostate 58.5% | K-562 leukemia 11.4% | MALME-3M melanoma 31.5% | MDA-MB-231 breast 29.4% | RXF 393 renal 38.5% | SF-268 CNS 58.7% | SF-295 CNS 28.8% | SF-539 CNS 29.7% | M14 melanoma 23.1% | HCT-15 colon 27.3% | SNB-19 CNS 34.8% | U251 CNS 26.8% | PC-3 prostate 34.8% | UACC-62 melanoma 26.7% | LOX IMVI melanoma 36.1% | SK-MEL-28 melanoma 59.4%

C=CCn1c(SCC(=O)Nc2ccc(C(=O)/C=C/c3ccc(Cl)cc3)cc2)nnc1-c1ccccc1
inactive: DU-145 prostate 93.7% | K-562 leukemia 76.3% | MALME-3M melanoma 98.7% | MDA-MB-231 breast 101% | RXF 393 renal 118% | SF-268 CNS 84.7% | SF-295 CNS 94.9% | SF-539 CNS 96.6% | UACC-257 melanoma 111% | M14 melanoma 94.4% | HCT-15 colon 87.7% | HT29 colon 89.2% | SNB-75 CNS 70.8% | SNB-19 CNS 92.6% | U251 CNS 94.3% | SK-MEL-5 melanoma 98.7% | UACC-62 melanoma 85.1% | LOX IMVI melanoma 92.3% | SK-MEL-28 melanoma 90.2%

COc1ccc(C(c2cc(OC)c(OC)c(OC)c2)n2cncn2)cc1O (configuration not stated)
inactive: DU-145 prostate 19.6% | MALME-3M melanoma 70.2% | MDA-MB-231 breast 43.1% | SF-268 CNS 48.8% | UACC-257 melanoma 44.4% | HCT-15 colon 14% | SNB-75 CNS 48.6% | SNB-19 CNS 33.3% | U251 CNS 15.3% | SK-MEL-5 melanoma 14.6% | UACC-62 melanoma 32% | LOX IMVI melanoma 43.5%
active: K-562 leukemia 8.34% | RXF 393 renal -13.8% | SF-295 CNS 2.56% | SF-539 CNS 9.34% | M14 melanoma -1.61% | HT29 colon 5.3%

Cc1ccc(-c2nn(CC(=O)N3CCOCC3)c(N)c2C#N)cc1
inactive: DU-145 prostate 111% | K-562 leukemia 99.8% | MALME-3M melanoma 104% | MDA-MB-231 breast 108% | RXF 393 renal 110% | SF-268 CNS 99% | SF-295 CNS 102% | SF-539 CNS 99.2% | UACC-257 melanoma 107% | M14 melanoma 104% | HCT-15 colon 105% | HT29 colon 112% | SNB-75 CNS 89.4% | SNB-19 CNS 97.4% | U251 CNS 99.4% | SK-MEL-5 melanoma 102% | UACC-62 melanoma 93.1% | LOX IMVI melanoma 100%

N/C(=N\c1nc2ccccc2s1)NC(=O)Nc1ccccc1
active: M14 melanoma 7.51%
inactive: DU-145 prostate 58.1% | K-562 leukemia 10.8% | MALME-3M melanoma 58.1% | MDA-MB-231 breast 31.6% | RXF 393 renal 62.1% | SF-268 CNS 57.5% | SF-295 CNS 39% | SF-539 CNS 26.9% | UACC-257 melanoma 59% | HCT-15 colon 23.4% | HT29 colon 14.3% | SNB-75 CNS 31.4% | SNB-19 CNS 32.1% | U251 CNS 21% | PC-3 prostate 57.1% | UACC-62 melanoma 21% | LOX IMVI melanoma 34.7% | SK-MEL-28 melanoma 72.3%
